Results as given in the supplement of paper PMC10681739.

Tests used:
ETS1 [1] = biological target: T1, ETS1 (UniProt P14921); test: ETS1 binding intensity (PBM fluorescence), ETS1 alone (arbitrary fluorescence units); higher = stronger binding; conditions: ETS1 concentration 1 nM; RUNX1 concentration 0 nM
T1 sequence: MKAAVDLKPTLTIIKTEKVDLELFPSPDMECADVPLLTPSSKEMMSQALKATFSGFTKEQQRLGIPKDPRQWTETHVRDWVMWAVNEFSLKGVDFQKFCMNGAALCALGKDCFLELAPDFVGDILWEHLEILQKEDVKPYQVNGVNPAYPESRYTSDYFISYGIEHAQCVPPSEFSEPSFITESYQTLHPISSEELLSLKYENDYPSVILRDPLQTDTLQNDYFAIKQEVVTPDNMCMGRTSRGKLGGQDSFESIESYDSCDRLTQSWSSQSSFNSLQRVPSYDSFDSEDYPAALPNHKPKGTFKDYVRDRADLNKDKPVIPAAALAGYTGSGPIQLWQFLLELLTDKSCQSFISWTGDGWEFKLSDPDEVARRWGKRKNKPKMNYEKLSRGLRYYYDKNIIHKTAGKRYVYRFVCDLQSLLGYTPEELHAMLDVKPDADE

RUNX1 [2] = biological target: RUNX1 (UniProt Q01196); test: RUNX1 binding intensity (PBM fluorescence), RUNX1 alone (arbitrary fluorescence units); higher = stronger binding; conditions: RUNX1 concentration 2 nM; ETS1 concentration 0 nM
Sequence of RUNX1 (Q01196 whole entry): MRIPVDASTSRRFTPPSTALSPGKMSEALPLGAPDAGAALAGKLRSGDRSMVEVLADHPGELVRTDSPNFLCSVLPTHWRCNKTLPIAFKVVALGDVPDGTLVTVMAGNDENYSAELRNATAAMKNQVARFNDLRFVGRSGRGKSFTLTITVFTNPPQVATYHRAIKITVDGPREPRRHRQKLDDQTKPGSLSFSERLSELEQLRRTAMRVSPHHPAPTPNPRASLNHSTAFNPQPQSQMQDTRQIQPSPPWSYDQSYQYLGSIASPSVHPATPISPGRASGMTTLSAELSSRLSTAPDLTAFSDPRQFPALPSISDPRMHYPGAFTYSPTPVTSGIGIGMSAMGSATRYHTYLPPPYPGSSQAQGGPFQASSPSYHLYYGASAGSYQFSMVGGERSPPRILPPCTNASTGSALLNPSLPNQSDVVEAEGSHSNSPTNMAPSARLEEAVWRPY
Experimental: (§1)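 Cooperative gcPBM on 36-bp genomic probes with neighbouring ETS1 and RUNX1 sites. Recombinant human RUNX1 (2 nM) was incubated alone or with ETS1 (25 nM) and detected with anti-RUNX1 antibody plus Alexa488 secondary. Values are medians over 4 replicate spots; the RUNX1+ETS1 data were normalised to the RUNX1-only data. The probes sit in constant array flanks that are not printed.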

ETS1 [3] = biological target: T1, ETS1; test: ETS1 binding intensity (PBM fluorescence) in presence of RUNX1, normalised to ETS1-only experiment (arbitrary fluorescence units); higher = stronger binding; conditions: ETS1 concentration 1 nM; RUNX1 concentration 25 nM
RUNX1 [4] = biological target: RUNX1 (UniProt Q01196); test: RUNX1 binding intensity (PBM fluorescence) in presence of ETS1, normalised to RUNX1-only experiment (arbitrary fluorescence units); higher = stronger binding; conditions: RUNX1 concentration 2 nM; ETS1 concentration 25 nM
Experimental: as §1
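For RUNX1 binding intensity (PBM fluorescence) in presence of ETS1, normalised to RUNX1-only experiment in this document: Full-length recombinant human ETS1 or RUNX1 bound to double-stranded 36-bp genomic probes on microarrays, detected by protein-specific primary antibody and Alexa488 secondary, spot fluorescence as median of four replicate spots.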
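For RUNX1 binding intensity (PBM fluorescence), RUNX1 alone in this document: Full-length recombinant human RUNX1 bound to double-stranded 36-bp genomic probes on a high-density microarray, scored as Alexa488 fluorescence per spot via anti-RUNX1 antibody, median of four replicate spots.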

Sequence	ETS1 binding intensity (ETS1 [1])	RUNX1 binding intensity (RUNX1 [2])	ETS1 binding intensity (ETS1 [3])	RUNX1 binding intensity (RUNX1 [4])
CTGCCGCGACAGACAGGATGTGGCTTCTGCTCTGTC	8750	610	16900	1960
TGAGCTCAGGCCGGAAGCGGTGGATGATGGCACACA	9910	716	8670	1560
GTTGGGTGGGGAAGTGGATGGTGGTTTTGGCAGAGG	542	960	713	1210
AACTAAGTGCAGGGGAAGTTGTGGTTATTTTTTACC	657	1270	3360	1760
TGTATAACATCCTCATGTTCTGTGGGTGAGTTGAGC	481	824	356	871
GCCGCGAGTTCCGCCGGGTGGACCACAAATCCCGAG	373	831	451	904
TTGGCTTTGTGTTTCCGCGGTGTTGGTAGAGTCTCG	418	875	482	980
GGGCAGGGCATTTCCTTTGTGGCTGGTGCTCACGGA	493	710	413	1360
AACTTCCGAGGGAACTAACTGGTTTTAACCACATTG	367	886	923	1190
CCAGCAAAGGAAGCTTGGTCAACCACAGCAGCCTGT	393	850	463	891
ATGGGGAACGGGAAATACGGCGGGAACCACAATCGC	734	777	1700	1020
CTGCACTTCCGGTCAGGCGGTCGGGCTGCGGGGCCC	5690	739	6710	2680
CCCGACTTCCGCCGCTGGTGGCCACCCGCAGGTAGT	732	789	1050	2050
GCACCGTCTACCCGGAAGTTGTGGGCTGGGAGGGAT	5610	813	9990	1430
TATCACATCCTGCCGGACAAAAAGGCCAAACCACCT	536	919	473	1850
CACCTGCGGAAGTCACAGGGAAGCCACAGAGAGATG	849	766	1160	1080
ACCGGGTGCTGAGGAGGAAGTGGTTGCTATAACCCC	2350	741	3420	1120
CTGACACTTCCGGGAGCCTTGTAGCCACAGGAATCA	2490	743	2590	1800
GTTTAACAGGAAACCCTGCAGACCACAGGTTCTGTC	1220	807	3630	1680
GGGCGCGACTTCCGGGGCGGCGGTTGCATCAGATTC	1580	774	1780	2100
GACAGCAACTCCACTTCCTGTGGGCGAGGGCCCTGT	1850	835	2270	1790
TCACCTCATCACAGGAAACCGCGAGCACCTCCTCCT	2180	1610	5440	1770
TCCCGGGGAGGAAGTGGCGAGAATGCGGGGGTGGGC	1340	906	1440	1120

Sequence	ETS1 binding intensity (ETS1 [1])	RUNX1 binding intensity (RUNX1 [2])	ETS1 binding intensity (ETS1 [3])	RUNX1 binding intensity (RUNX1 [4])
GAAGTCACTCAGGGAGGAAACCACAGGGCCGGTCCG	466	880	1270	863
GTCCCACGCGACTTCCTGCGGGAAACATGGCGGCAT	1520	771	1820	2170
GCCTCCTCAGGAAATTGCCCAAAATAGCCACATGTC	735	1090	667	1240
GACCAGGAAACGGGGCGTGGCGGCCGCCGTGGTTAC	449	806	485	857
GCTTCTTCCGGCCGGGCCGAGAGGTGGTTACATTCG	683	792	700	1940
CAACCTGCTATAAGGAAGTTAAACCGCAGCTCACCG	718	3670	5980	5610
ACGTCTGTTTCCTGTGATTGAAACCGCAAGAAGAAG	783	4510	2250	18500
GTTGTCTTGCCCAAAGGAAGTGGTTACTAGACCAGA	1770	793	4870	1490
AGCACAAACCCAGGATGTGGTAAATGAAATGAAAAA	1260	858	5210	1460
TGAGAAAACAGGAAGCGCCCAGTCACCACAGAAAGC	2910	765	5290	1330
TCCTCCGTTTCCGTAGTTCCGAGTTGCGGTTTCTCC	487	12000	3790	15200
TGCGCCGCGGAACCCGGAAGTGGTCACGGAGCTCGG	10600	766	23400	3970
TGTGATAAGGATGTTCGTGTGCCTTGTGGTCAGGTG	623	889	1710	905
GAGGACGCGGAAGTCCTTCTTGCGGGGCGGAGCTAG	891	664	840	890
CCCAGGCTTCCGGGTTGAATATGTGGGCTGAGGCGA	455	819	415	1420
TGAGCACTGAGCACTTCCTGTGGCTTCTGAAGCTCC	1860	797	2040	1310
CCTCACAGGGACTTCCTTCCCCGCGGTTCAGGAATC	444	866	577	1100
TTTGTCATATCAACAGGATGTGGTTCTCCCCTGGTT	6920	905	10700	1530
CCCAGCCGAGGGAGGAAGCCTGCGGTCACTGCCATC	402	1640	2740	3190
GCCACTATTTCCTGCCTTCTGCGGCTGAGAGTCCCA	981	1220	997	3520
TGGGGACAGGAAATGTTTACTGCCTGTGGCTTGCTG	3340	705	4240	981
TGACATCCTCTGAGGCAGCAAGCTGCGGTGAAGTCT	400	704	561	1300
CGGGACTTCCTGTCTTCCCTGTTGCGGAGCTCTGAA	1720	780	1830	2000
